PostGolgi yeast: phenotypic screen on post-Golgi transport, primary screen; post-Golgi transport phenotypic cell assay; inhibition, % at 10 µM; 98,000 tested, 0.9% active; AID 739, 2007;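 also: yeast cells grown in 1536-well plates; yeast grown about 18 h at 30C before absorbance read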
PostGolgi ctrl: growth inhibition of yeast control strain, primary screen, counter-screen for post-Golgi transport modulator project | efflux-deficient yeast background strain, growth absorbance A615, 16 h | inhibition, % at 10 µM | 98,000 tested, 5% active
CYP2C9 inh: blockers of cytochrome P450 2C9 activity – biochemical, luminescence, ADME assay, primary screen; P11712; CYP2C9 Supersomes, luciferin-H conversion; inhibition, % at 5 µM; 96,000 tested, 20% active; AID 777, 2007;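 active = blocking of liver enzyme CYP2C9 beyond about 50% at 5 µM, limit read from the data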
CYP2C19 act: human CYP2C19 activators, primary screen, biochemical, luminescence; recombinant CYP2C19, luciferin-H EGE luminescence; stronger effect = higher value; 0 = fully inhibited enzyme, 1 = untreated enzyme; AID 1025, 2008; activation factor at 5 µM; 96,000 tested, under 10 active; Cytochrome P450 2C19 (Homo sapiens), P33261;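 active = activation factor of at least 2 at 5 µM in the primary screen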;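 also: 0 = wells with 2.5 mM tranylcypromine and 1 = vehicle-only wells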
Target sequence (P33261 whole entry, looked up): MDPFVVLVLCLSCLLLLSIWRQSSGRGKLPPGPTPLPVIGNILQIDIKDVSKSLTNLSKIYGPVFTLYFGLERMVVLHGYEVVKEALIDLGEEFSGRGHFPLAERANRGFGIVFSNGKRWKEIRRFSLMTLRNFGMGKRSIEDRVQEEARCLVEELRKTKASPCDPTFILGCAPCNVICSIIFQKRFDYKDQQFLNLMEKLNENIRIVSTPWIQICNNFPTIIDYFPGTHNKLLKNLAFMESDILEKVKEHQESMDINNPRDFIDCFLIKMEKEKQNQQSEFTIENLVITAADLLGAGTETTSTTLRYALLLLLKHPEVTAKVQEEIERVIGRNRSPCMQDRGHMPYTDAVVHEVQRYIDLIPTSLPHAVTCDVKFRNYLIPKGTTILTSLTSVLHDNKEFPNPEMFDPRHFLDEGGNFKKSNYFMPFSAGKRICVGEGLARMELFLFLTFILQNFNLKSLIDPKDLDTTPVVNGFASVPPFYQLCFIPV
CYP2C19 inh: blockers of cytochrome P450 2C19 activity – biochemical, luminescence, ADME assay, primary screen; 96,000 tested, 21% active; CYP2C19 Supersomes, luciferin-H EGE luminescence, 30 min; P33261; inhibition, % at 5 µM; AID 778, 2007;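 active = CYP2C19 inhibition above a set limit at 5 µM in the primary screen, cut at about 50% in these data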;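 also: plate controls were negative control wells for no effect and 2.5 mM tranylcypromine positive control for full effect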
CYP2C9 activ: human CYP2C9 activators, primary screen, biochemical, luminescence. recombinant CYP2C9, luciferin-H conversion; stronger effect = higher value; factor 1 = untreated enzyme, 0 = blocked. activation factor at 5 µM. 96,000 tested, 1.4% active. AID 1024, 2008;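 active = activation factor of 2 or more for CYP2C9 at a 5 µM dose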;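 also: 0 = sulfaphenazole-blocked wells and 1 = vehicle-only wells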
* = called active by the depositor; . = no result given. Only a sample is shown. Rule as the data show it, unless noted: active = inhibition above about 30%; inactive = the rest.

SMILES	PostGolgi yeast	PostGolgi ctrl	CYP2C9 inh	CYP2C19 act	CYP2C19 inh	CYP2C9 activ
Cc1cc2oc(=O)cc(CN3CCCc4ccccc43)c2cc1C	3	12	96*	0	96*	0
O=C1C(Cl)=C(N2CCCCC2)C(=O)N1c1ccccc1Cl	-2	22	32	0.7	32	0.7
COC(=O)c1ccccc1NC(=O)CSc1nc2ccccc2c(=O)[nH]1	-7	29	59*	0.7	28	0.4
C(=N\N1CCN(C2c3ccccc3-c3ccccc32)CC1)/c1ccncc1	-5	30	36	0.7	34	0.6
COc1ccc(CN(Cc2cccnc2)S(=O)(=O)c2ccc(-n3cnnn3)c(C)c2)cc1OC	12	1	94*	0.2	80*	0.1
O=C1CC(C(=O)Nc2ccc(F)c(Cl)c2)N=C(N2CCCCC2)N1 (stereo not given)	7	13	10	0.9	7	0.9
C=CCSc1nnc2c(n1)OC(c1c(C)[nH]n(-c3ccccc3)c1=O)Nc1ccccc1-2 (stereo not given)	3	40*	72*	0.9	8	0.3
CC(C)On1c(SC(C)C)nc2ccccc2c1=O	4	8	15	0.9	14	0.9
O=C(CSC(=S)N1CCCCC1)N1N=CCC1c1ccccc1 (stereo not given)	0	23	2	0.6	42	1
CCOc1ccc2nc(NC(=O)CCC(=O)c3cccs3)sc2c1	-23	5	2	1	3	1
COc1cccc(C(=O)Nc2ccc(N3CCN(S(C)(=O)=O)CC3)cc2)c1	-2	9	-9	1.1	-10	1.1
CSCCC(NC(=O)OC(C)(C)C)C(=O)Oc1ccc2c(=O)c(-c3ccc4c(c3)OCCO4)coc2c1 (stereo not given)	-1	2	0	0.8	18	1
O=C1CCC(=O)N1OCCCOc1ccc2c(c1)CCC2	-7	15	-10	0.9	6	1.1
Cc1ccc(-c2nnc(-c3ccccc3)c(N3CCOCC3)n2)cc1	13	21	39	0.6	38	0.6
Cc1nc(C#N)c(NCc2ccc3c(c2)OCO3)o1	-5	3	39	0.1	92*	0.6
O=C(NCCc1ccc(Cl)cc1)C1CCC(=O)N1C1CCCC1 (stereo not given)	4	15	-134	0.7	26	2.3*
Cc1cccc(C)c1OCC(O)CN1CCC(CN2C(=O)c3cccc4cccc(c34)C2=O)CC1 (stereo not given)	3	-4	58*	0.4	55*	0.4
Cc1cc(C)cc(NC(=S)NCc2cccn2C)c1	-15	9	-110	0.9	14	2.1*
Cc1c(NC(=O)CSc2nnc3sc4ccccc4n23)c(=O)n(-c2ccccc2)n1C	6	2	22	1	2	0.8
CCOc1cccc(-c2cc(-c3n[nH]c(=S)n3CC)c3ccccc3n2)c1	2	21	32	0.8	24	0.7
Cc1ccnc(NS(=O)(=O)c2cccc3nsnc23)c1	0	1	11	0.9	7	0.9
CCC(C)(C)n1nnnc1C(c1cc2cc(OC)c(OC)cc2[nH]c1=O)N1CCc2ccccc21 (stereo not given)	-1	3	77*	0.5	46	0.2
COC(=O)c1ccccc1NC(=O)c1ccc(COc2ccc3c(c2)CCC3)cc1	-3	8	-8	1	-2	1.1
O=S(=O)(NCc1csc(-c2cccnc2)n1)c1cccs1	4	1	17	0.6	41	0.8
COc1cccc(OC)c1C(=O)NNC(=O)c1cccc(COc2ccc3c(c2)CCC3)c1	-4	18	28	0.4	57*	0.7
SMILES	PostGolgi yeast	PostGolgi ctrl	CYP2C9 inh	CYP2C19 act	CYP2C19 inh	CYP2C9 activ
CCSc1nnc2c(n1)OC(c1ccc(C(=O)O)cc1)N(C(C)=O)c1ccccc1-2 (stereo not given)	-1	2	-30	1.1	-8	1.3
CCc1ccccc1S(=O)(=O)Cc1ccc(C(=O)N2CCN(c3ccccn3)CC2)o1	3	18	5	0.6	39	1
CCOC(=O)C1C(=O)N(C(=O)c2ccc(OC)cc2)CC1c1ccccc1 (stereo not given)	-7	-4	9	0.9	13	0.9
O=C(Nc1cccc(C(F)(F)F)c1)c1cccnc1N1CCCC1	-4	15	-239	0.5	48	3.4*
CCOC(=O)N1CCN(C(=O)CCc2c(C)nc3c(c(C)nn3-c3ccc(C)c(C)c3)c2C)CC1	-2	27	49	0.7	32	0.5
Cc1ccccc1-n1nnnc1-c1ccccc1	0	-2	27	0.3	70*	0.7
CC1CCCCN1C/C=C/c1ccccc1[N+](=O)[O-] (stereo not given)	5	11	-1	1	4	1
CCOc1ccc(NC(=O)CN(C)c2nnnn2-c2ccccc2)cc1OCC	-3	-1	27	0.3	72*	0.7
CC(C)CN1C(=O)C(=O)N(CC(=O)NCc2ccc3c(c2)OCO3)C1=O	-3	13	17	0.5	49	0.8
O=C(CCn1c(=O)oc2ccccc21)Nc1cccc(Cl)c1	0	11	-102	0.4	55*	2*
C=CCn1c(=O)c2ccccc2n2c(Sc3nnnn3-c3ccccc3)nnc12	7	9	22	0.9	9	0.8
COc1ccc(-c2nn(-c3ccccc3)cc2C2CC(c3cccs3)=NN2C(=O)CCCC(=O)O)cc1 (stereo not given)	-6	-8	8	1.1	-6	0.9
COC(=O)c1c(NC(=O)c2nn(C)cc2Cl)sc2c1CCCC2	-2	33*	.	.	.	.
CCOC(=O)NNC1CC(=O)N(c2ccc(OC)cc2)C1=O (stereo not given)	-11	2	6	1	-3	0.9
COc1ccc(CCN2C(=O)c3ccncc3C2=O)cc1OC	-6	-9	19	0.8	17	0.8
O=C(NCC1CCCO1)c1ccc(CS(=O)(=O)c2c(Cl)cccc2Cl)o1 (stereo not given)	1	4	-87	0.5	54*	1.9
Cc1ccc(OC(=O)c2oc3ccc(F)cc3c2C)c(C)c1	-3	25	0	0.7	30	1
N#Cc1c(N)nc2c(c1-c1ccncc1)CCCC2	10	11	34	0.2	76*	0.7
CC1=C(C(=O)OC(C)C)C(c2cccc(F)c2)N2C(=O)C(C)SC2=N1 (stereo not given)	0	21	70*	0.2	81*	0.3
COc1cc2c(cc1OC)C(c1ccc3c(c1)OCO3)C1=C(CC(C)(C)CC1=O)N2 (stereo not given)	3	21	-2	1	0	1
C/C(=N\S(=O)(=O)c1ccc(C)cc1)N1CCN(S(=O)(=O)c2ccccc2)C1	2	31*	4	0.8	23	1
